Screens as filed in PubChem BioAssay.
MazEF act – MazEF (E. coli) toxin RNase activation. P0AE70. FAM/BHQ RNA-DNA oligo cleavage fluorescence, 5 h. activation, % at 20 µM. 350,000 tested, 0.32% active; in the data active means activation above about 50%
Target sequence (P0AE70 whole entry, looked up): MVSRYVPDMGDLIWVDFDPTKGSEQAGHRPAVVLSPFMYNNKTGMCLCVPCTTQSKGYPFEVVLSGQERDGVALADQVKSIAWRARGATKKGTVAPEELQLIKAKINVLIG
BoNT-A LC inh2 – inhibitors of Botulinum neurotoxin A light chain protease; multiplex microsphere protease substrate cleavage, flow cytometry; 360,000 tested, 0.17% active; inhibition, % at 10 µM; further: plate controls were buffer without enzyme for full effect and enzyme alone for no effect
BoNT F protease – inhibitors of Botulinum neurotoxin F light chain protease; Multiplex microsphere protease cleavage assay, flow cytometry; inhibition, % at 10 µM; 360,000 tested, 0.22% active; in the data active means inhibition above about 35%, passing the limit was not always enough; inconclusive means no clear call, values can overlap the other calls; further: plate controls were buffer without enzyme for full effect and enzyme alone for no effect
Bead autofluor – flagged as autofluorescent in microsphere protease counterscreen; compound autofluorescence counterscreen, microsphere flow cytometry; hits give high values; fluorescence intensity (concentration not given with the values); 360,000 tested, 3.1% active; in the data active means fluorescence intensity above about 16000; inconclusive means no clear call, values can overlap the other calls
Anthrax LF prot – blocks Bacillus anthracis lethal factor protease; P15917; multiplex microsphere protease cleavage assay, LF; inhibition, % at 10 µM; 360,000 tested, 0.12% active; AID 588501; further: plate controls were buffer without enzyme for full effect and enzyme alone for no effect
The depositor's hits bear a star; u = inconclusive; x = no result shown. The list is not random: actives were taken first. Their share in the collection is about 3.6%. Unless noted, no stated cut-off is given here; in the data, active means inhibition above about 30%; inconclusive means no clear call, values can overlap the other calls; inactive means below that.

SMILES	MazEF act	BoNT-A LC inh2	BoNT F protease	Bead autofluor	Anthrax LF prot
Cc1nn(C)cc1/C=N/O	4.5	9.1	12.2	16844*	-9.4
Cc1cc(C)n(C2CCCCC2OC(=O)CCc2ccccc2)n1 (stereo not given)	4.4	u	u	3606	32.8*
CCOC(=O)CSC1=C(C#N)C(c2ccco2)C(C(=O)Nc2cccc(C(F)(F)F)c2)=C(C)N1 (stereo not given)	-4.0	-5.7	-7.7	25424*	-0.6
NC(=S)N/N=C1\c2ccccc2-c2c(C(=O)O)cccc21	-2.0	-1.3	u	3657	-5.9
Cc1ccc(NC(=O)N2CCC(c3nc4c(nnn4Cc4cccc(Cl)c4)c(=O)[nH]3)CC2)cc1	-6.8	-0.3	-10.0	9870	-1.9
CCOC(=O)Cn1nc(-c2ccccc2)ccc1=O	-2.9	-1.2	-1.4	23084*	-3.0
CC1Oc2ccccc2N(CC(=O)N2CCCc3ccccc32)C1=O (stereo not given)	-12.3	11.4	12.7	18633*	-16.5
CN(Cc1ccccc1)C(=O)[C@@H]1CCCN1C(=O)[C@@H]1CCCN1C(=O)c1ccccc1	x	-0.9	-6.6	4254	-8.3
O=C(Nc1cccnc1)c1cc(-c2cccnc2)nc2ccc(Br)cc12	-0.4	3.5	2.1	21271*	1.7
COc1cccc(CNCCNC(=O)c2nonc2N)c1	-0.2	-5.2	-9.1	24154*	-2.6
O=C(Nc1cccc2cccnc12)c1ccc(Cl)cc1	9.0	-3.8	24.9	3848	-13.4
O=C(c1cccc(C(F)(F)F)c1)N1CCC(O)(CS(=O)(=O)Cc2ccccc2)CC1	-5.2	0.3	1.2	4383	-2.0
CCn1c(SCC(=O)Nc2cc(C)on2)nc2c1c(=O)n(C)c(=O)n2C	4.1	u	-2.6	24541*	-2.2
CCCCNC(=S)NCc1ccc2c(c1)cc(C)n2C	14.5	29.6*	-76.2	3100	-41.7
COC(=O)C(CCSC)NC(=O)c1cn(-c2ccc(OC)cc2)c(=O)c2ccccc12 (stereo not given)	5.8	-1.4	35.5*	4029	-7.6
Cc1ccc(-c2nc3cc(NC(=O)C(C)C)ccc3o2)cc1C	-3.3	-0.4	-2.1	24088*	-0.4
COC(=O)[C@]1(C)N[C@H](c2ccc(SC3CCCCC3)c(OC)c2)[C@@H]2C(=O)N(C)C(=O)[C@@H]21	4.7	-0.3	-4.7	3752	-5.3
CCOc1cc(NC(=O)C2CCCO2)c(OCC)cc1NC(C)=O (stereo not given)	0.8	-3.4	-7.5	17626*	-3.2
CC(C)C(C(=O)NCC1CCCO1)N(C(=O)CNS(=O)(=O)c1ccc(F)cc1)C1CCCCC1 (stereo not given)	-8.7	-0.3	-4.2	5761	-0.7
CCCCN1CC[C@H]2C=CC[C@@H](C(=O)N3CCOCC3)[C@H]2C1=O	2.5	-0.7	0.6	3607	-7.1
COc1cc2c(cc1OC)C(c1cc3cc(OC)c(OC)cc3[nH]c1=O)N(C(=O)C1CC1)CC2 (stereo not given)	3.1	1.0	0.1	20442*	-3.2
COc1ccccc1NCC(=O)N/N=C(\C)c1ccc(Br)s1	10.3	1.0	7.5	7476	-3.1
Cc1ccc(CNc2ncc(-c3ccc4c(c3)OCO4)n2C)cc1	9.6	0.6	0.8	22743*	-3.8
O=S(=O)(Nc1cc(Cl)ccn1)c1ccc(Cl)cc1	3.0	-4.1	-5.7	17683*	-2.1
O=C(Nc1nnc([C@H]2C[C@H](O)[C@@H](CO)O2)s1)NC(c1ccccc1)c1ccccc1	x	-0.3	-0.5	3636	-3.8
SMILES	MazEF act	BoNT-A LC inh2	BoNT F protease	Bead autofluor	Anthrax LF prot
CC1CCCCN1CCNC(=O)C1CCN(S(=O)(=O)c2cccc3cccnc23)CC1 (stereo not given)	-20.4	-4.3	-10.7	17441*	-3.2
O=C(O)c1cccc(NC(=O)C23CC4CC(C2)CC(n2cnc(Cl)n2)(C4)C3)c1	2.7	0.3	-2.5	2775	-0.3
Cc1cc(C(=O)NCCC2=CCCCC2)c(C)o1	1.5	-0.2	0.3	16581*	0.3
O=C(NC1CCCCC1)N1CCC(c2nc3ccccc3[nH]2)CC1	0.8	1.2	2.3	22032*	-6.0
O=C1NC(=O)C2(Cc3ccccc3N3CCCC32)C(=O)N1c1ccc(Cl)cc1 (stereo not given)	-0.8	x	x	x	x
O=c1cc2oc3cc(O)c(O)cc3c(-c3ccccc3O)c-2cc1O	-568.0	-10.5	-81.2	3432	-39.1
COC(CNC(=O)c1ccc2c(c1)nc(C)n2-c1ccc(F)c(F)c1)OC	4.9	1.2	4.6	22581*	-2.0
